Assay results from PubChem BioAssay (NCATS).
Records with an inconclusive call do not appear. A number with no mark means an inactive call. The call rests on the fitted dose curve; in most records, active means well fitted activation curve with a large enough effect; inconclusive means small, poorly fitted or top-dose-only effect; inactive means no such curve, though single readings can be large or run the other way.

What follows are compounds tested against Cellular tumor antigen p53 (Homo sapiens) (UniProt P04637) (assay: Primary qHTS for small molecule compounds that upregulate eGFP-tagged delta133p53alpha (in N-terminal) cells. (AID 2060322;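 further: series mostly up to about 56 µM; 0% = DMSO vehicle and 100% = reference activator; nearly all actives have a fitted effect of over 75% in size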)). Conditions: NCI-H358 eGFP-delta133p53alpha fluorescence, 24 h; activation: hits give high values.
Sequence of Cellular tumor antigen p53 (Homo sapiens) (P04637 whole entry, looked up): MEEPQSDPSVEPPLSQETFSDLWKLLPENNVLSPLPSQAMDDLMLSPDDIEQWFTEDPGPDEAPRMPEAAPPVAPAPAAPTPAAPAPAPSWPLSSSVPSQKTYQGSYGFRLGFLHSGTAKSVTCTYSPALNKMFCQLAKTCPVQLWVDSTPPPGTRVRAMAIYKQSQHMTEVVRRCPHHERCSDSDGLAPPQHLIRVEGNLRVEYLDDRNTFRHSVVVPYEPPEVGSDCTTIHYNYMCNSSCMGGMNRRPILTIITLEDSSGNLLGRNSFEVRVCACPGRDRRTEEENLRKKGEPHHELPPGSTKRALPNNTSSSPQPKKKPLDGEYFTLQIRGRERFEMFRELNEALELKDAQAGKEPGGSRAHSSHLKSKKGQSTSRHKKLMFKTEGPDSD
In short: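 NCI-H358 cells pre-induced 24 h with 10 ng/ml doxycycline to express N-terminal eGFP-delta133p53alpha, then dosed 24 h at 37C without doxycycline; fixed, Hoechst-stained, GFP intensity by laser scanning cytometry, normalized to DMSO (0%) and 57.5 uM 5-azacytidine (100%).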
`CC(=O)N[C@@H](CCC(N)=O)C(=O)O` gave an activation of -8.37%. `CC(N)CCCC(C)(C)O` (configuration not stated) showed an activation of -2.82%. `Cc1cc(NC(=O)C2=C(O)c3ccccc3S(=O)(=O)N2C)no1` showed an activation of -0.837%. `COc1ccc2cc1Oc1ccc(cc1)C[C@H]1c3cc(c(OC)cc3CCN1C)Oc1c(OC)c(OC)cc3c1[C@H](C2)N(C)CC3` showed an activation of -18.2%. `Nc1ccc(S(=O)(=O)NCc2ccccc2)cc1` showed an activation of -10%. `COC(=O)C(c1ccccc1Cl)N1CCc2sccc2C1` (configuration not stated) was tested, and the activation was 10.7%. Compound `NC(=O)c1cccc2[nH]c(-c3ccc([C@@H]4CCCN4)cc3F)nc12` has an activation of -16.8%.
